Data reported in the supplement of paper PMC10849652.
Of roughly 7,900 targets only a part is listed; those with a hit were picked by preference. About 0.6% of all pairs of compound and target were hits.

Tests used:
Assay in all cases: log2 fold change, soluble protein after heating vs DMSO (PISA); higher = thermal stabilisation; K562 cells, 10 uM, 30 min; active = over 0.2 and 3.5 SD of the protein, either way, in both replicates (recomputed)
IRAK-1-4 Inhibitor I = compound: C1COCCN1CCN2C3=CC=CC=C3N=C2NC(=O)C4=CC(=CC=C4)[N+](=O)[O-] [IRAK-1-4 Inhibitor I]
Method in brief: (§1)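 Thermal stability values are relative to control samples and come from duplicates. They are expressed as log2 fold changes. For measurement, K562 cells (2×10^6 cells/mL) received 10 μM compound for 30 min, and aliquots were heated for 3 min over 48°C-58°C, pooled, and extracted at 4°C in PBS with 0.5% NP-40. Soluble protein, the supernatant after 21,000xg for 90 min, was quantified by TMTpro 16plex LC-MS/MS with equalised channel sums.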

ibrutinib = compound: C=CC(=O)N1CCC[C@@H](n2nc(-c3ccc(Oc4ccccc4)cc3)c3c(N)ncnc32)C1 [ibrutinib]
Method in brief: as §1

[1] = compound: CC(=O)c1cnc2ccc(-c3cc(Cl)c(O)c(Cl)c3)nc2c1N[C@H]1CC[C@H](CN(C)C)CC1
Method in brief: as §1

ralimetinib = compound: CC(C)(C)Cn1c(N)nc2ccc(-c3[nH]c(C(C)(C)C)nc3-c3ccc(F)cc3)nc21 [ralimetinib]
Method in brief: as §1

[2] = compound: CC(C)(O)CC(=O)NCCn1ccc2ncnc(Nc3ccc(Oc4cccc(C(F)(F)F)c4)c(Cl)c3)c21
Method in brief: as §1

[3] = compound: CC(C)C1=C2N=C(C=C(N2N=C1)NCC3=CC=CC=C3)NCCCCCCN
Method in brief: as §1

[4] = compound: CC(C)C[C@@H](C=O)NC(=O)[C@H](CC(C)C)NC(=O)[C@H](CC(C)C)NC(=O)OCc1ccccc1
Method in brief: as §1

pinometostat = compound: CC(C)N(C[C@H]1O[C@@H](n2cnc3c(N)ncnc32)[C@H](O)[C@@H]1O)[C@H]1C[C@@H](CCc2nc3cc(C(C)(C)C)ccc3[nH]2)C1 [pinometostat]
Method in brief: as §1

[5] = compound: CC1=C(C(CC(=O)N1)C2=CC=C(C=C2)C(F)(F)F)C(=O)NC3=C(C=C4C(=C3)C=NN4)F
Method in brief: as §1

[6] = compound: CC1=C(C2=C(C=C1)C(=O)C3=CC=CC=C3N2CCCN)C
Method in brief: as §1

[7] = compound: CC1=C(C=C(C=C1)NC(=O)C2=CC(=CC=C2)C(C)(C)C#N)NC3=CC4=C(C=C3)N=CN(C4=O)C
Method in brief: as §1

[8] = compound: CC1=C(C=C(C=C1)NC(=O)C2=CC(=CC=C2)N(C)C)NC(=O)C3=CC=C(C=C3)O
Method in brief: as §1

[9] = compound: CC1=CC=C(C=C1)SC2=C3C=C(SC3=CN=C2)C(=O)N
Method in brief: as §1

[10] = compound: CC1=NC(=CC=C1)C2=C(N=C(N2)C(C)(C)C)C3=CC4=NC=CN=C4C=C3
Method in brief: as §1

Nexturastat A = compound: CCCCN(Cc1ccc(C(=O)NO)cc1)C(=O)Nc1ccccc1 [Nexturastat A]
Method in brief: as §1

vemurafenib = compound: CCCS(=O)(=O)Nc1ccc(F)c(C(=O)c2c[nH]c3ncc(-c4ccc(Cl)cc4)cc23)c1F [vemurafenib]
Method in brief: as §1

[11] = compound: CCCS(=O)(=O)Nc1ccc(F)c(C(=O)c2c[nH]c3ncc(Cl)cc23)c1F
Method in brief: as §1

[12] = compound: CCCc1cc(C)[nH]c(=O)c1CNC(=O)c1cc(-c2ccnc(N3CCN(C)CC3)c2)cc2c1cnn2C(C)C
Method in brief: as §1

givinostat = compound: CCN(CC)Cc1ccc2cc(COC(=O)Nc3ccc(C(=O)NO)cc3)ccc2c1 [givinostat]
Method in brief: as §1

barasertib = compound: CCN(CCCOc1ccc2c(Nc3cc(CC(=O)Nc4cccc(F)c4)[nH]n3)ncnc2c1)CCOP(=O)(O)O [barasertib]
Method in brief: as §1

Measured: log2 fold change

UBAP2L isoform 5 (UniProt Q14157)
Chain of UniProt Q14157 (Q14157 whole entry, looked up): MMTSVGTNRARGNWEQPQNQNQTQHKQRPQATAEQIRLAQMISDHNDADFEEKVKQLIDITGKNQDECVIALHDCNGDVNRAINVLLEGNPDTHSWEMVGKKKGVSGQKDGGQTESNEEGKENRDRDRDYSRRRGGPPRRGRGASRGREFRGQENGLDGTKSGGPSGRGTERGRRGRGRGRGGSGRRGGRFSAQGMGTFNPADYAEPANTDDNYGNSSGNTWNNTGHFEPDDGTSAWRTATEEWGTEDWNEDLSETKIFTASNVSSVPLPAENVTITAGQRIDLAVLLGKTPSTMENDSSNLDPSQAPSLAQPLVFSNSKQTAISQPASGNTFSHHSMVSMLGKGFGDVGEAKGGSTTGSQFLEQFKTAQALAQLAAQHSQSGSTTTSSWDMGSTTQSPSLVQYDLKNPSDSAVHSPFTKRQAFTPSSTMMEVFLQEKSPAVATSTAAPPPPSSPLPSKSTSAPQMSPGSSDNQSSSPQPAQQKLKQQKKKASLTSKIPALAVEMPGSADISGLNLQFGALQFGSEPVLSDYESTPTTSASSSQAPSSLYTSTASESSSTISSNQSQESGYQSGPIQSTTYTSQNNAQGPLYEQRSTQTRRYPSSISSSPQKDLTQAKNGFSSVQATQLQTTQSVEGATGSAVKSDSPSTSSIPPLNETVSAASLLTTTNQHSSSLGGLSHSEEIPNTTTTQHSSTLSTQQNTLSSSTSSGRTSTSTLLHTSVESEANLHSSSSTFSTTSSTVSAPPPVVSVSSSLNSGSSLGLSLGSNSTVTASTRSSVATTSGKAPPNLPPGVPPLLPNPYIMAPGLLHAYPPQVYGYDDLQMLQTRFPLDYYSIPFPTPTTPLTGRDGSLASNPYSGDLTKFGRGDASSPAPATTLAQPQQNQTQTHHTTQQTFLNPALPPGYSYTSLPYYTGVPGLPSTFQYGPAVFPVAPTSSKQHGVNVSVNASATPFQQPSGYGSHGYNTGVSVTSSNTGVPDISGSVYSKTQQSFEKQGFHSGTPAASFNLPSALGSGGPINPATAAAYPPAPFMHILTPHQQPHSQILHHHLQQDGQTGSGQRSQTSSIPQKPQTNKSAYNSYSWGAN
inactive: IRAK-1-4 Inhibitor I 0.053 | ibrutinib 0.04 | [1] 0.017 | ralimetinib -0.007 | [2] 0.003 | [3] 0.053 | [4] -0.012 | pinometostat -0.032 | [5] 0.009 | [6] 0.068 | [7] -0.014 | [8] 0.036 | [9] 0.017 | [10] 0.013 | Nexturastat A 0.017 | vemurafenib -0.008 | [11] 0.006 | [12] -0.03 | givinostat 0.011 | barasertib 0.011

TMEM214 (UniProt Q6NUQ4)
inactive: IRAK-1-4 Inhibitor I -0.076 | ibrutinib -0.063 | [1] 0.028 | ralimetinib -0.03 | [2] 0.019 | [3] 0.066 | [4] 0.044 | pinometostat 0.073 | [5] 0.014 | [6] 0.074 | [7] -0.038 | [8] -0.054 | [9] 0.023 | [10] 0.007 | Nexturastat A 0.062 | vemurafenib 0.046 | [11] 0.065 | [12] 0 | givinostat 0.021 | barasertib -0.03

UTP14A (UniProt Q9BVJ6)
active: [6] -0.708
inactive: IRAK-1-4 Inhibitor I -0.13 | ibrutinib -0.026 | [1] 0.088 | ralimetinib 0.11 | [2] 0.007 | [3] -0.113 | [4] 0.154 | pinometostat 0.262 | [5] 0.065 | [7] 0.028 | [8] 0.008 | [9] -0.002 | [10] -0.068 | Nexturastat A 0.194 | vemurafenib -0.066 | [11] 0.028 | [12] 0.109 | givinostat 0.048 | barasertib -0.112

VTI1A (UniProt Q96AJ9)
Chain of UniProt Q96AJ9 (Q96AJ9 whole entry, looked up): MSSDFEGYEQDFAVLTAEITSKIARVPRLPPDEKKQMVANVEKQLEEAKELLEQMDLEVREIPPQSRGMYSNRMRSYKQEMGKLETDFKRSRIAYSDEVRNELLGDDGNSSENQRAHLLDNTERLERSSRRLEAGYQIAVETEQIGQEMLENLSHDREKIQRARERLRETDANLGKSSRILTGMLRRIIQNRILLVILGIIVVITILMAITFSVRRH
inactive: IRAK-1-4 Inhibitor I 0.095 | ibrutinib 0.012 | [1] -0.009 | ralimetinib -0.111 | [2] 0.019 | [3] 0.005 | [4] 0.028 | pinometostat -0.016 | [5] 0.028 | [6] -0.01 | [7] -0.039 | [8] 0.015 | [9] 0.011 | [10] 0.095 | Nexturastat A -0.023 | vemurafenib -0.014 | [11] -0.035 | [12] 0.052 | givinostat -0.013 | barasertib -0.009

VPS52 (UniProt Q8N1B4)
inactive: IRAK-1-4 Inhibitor I -0.057 | ibrutinib 0.068 | [1] 0 | ralimetinib 0.05 | [2] -0.161 | [3] -0.02 | [4] 0.088 | pinometostat 0.048 | [5] -0.018 | [6] 0.142 | [7] -0.071 | [8] -0.001 | [9] -0.009 | [10] 0.005 | Nexturastat A 0.079 | vemurafenib 0.023 | [11] 0.006 | [12] 0.048 | givinostat -0.004 | barasertib 0.054

XPOT (UniProt O43592)
inactive: IRAK-1-4 Inhibitor I -0.035 | ibrutinib -0.061 | [1] 0.064 | ralimetinib -0.079 | [2] -0.146 | [4] 0.053 | pinometostat 0.03 | [5] 0.001 | [6] 0.033 | [7] 0.018 | [8] -0.031 | [9] 0.023 | [10] 0.029 | Nexturastat A -0.012 | vemurafenib 0.039 | [11] 0.128 | [12] 0.014 | givinostat 0.007 | barasertib 0.08
active: [3] -0.345

TXNIP (UniProt Q9H3M7)
Chain of UniProt Q9H3M7 (Q9H3M7 whole entry, looked up): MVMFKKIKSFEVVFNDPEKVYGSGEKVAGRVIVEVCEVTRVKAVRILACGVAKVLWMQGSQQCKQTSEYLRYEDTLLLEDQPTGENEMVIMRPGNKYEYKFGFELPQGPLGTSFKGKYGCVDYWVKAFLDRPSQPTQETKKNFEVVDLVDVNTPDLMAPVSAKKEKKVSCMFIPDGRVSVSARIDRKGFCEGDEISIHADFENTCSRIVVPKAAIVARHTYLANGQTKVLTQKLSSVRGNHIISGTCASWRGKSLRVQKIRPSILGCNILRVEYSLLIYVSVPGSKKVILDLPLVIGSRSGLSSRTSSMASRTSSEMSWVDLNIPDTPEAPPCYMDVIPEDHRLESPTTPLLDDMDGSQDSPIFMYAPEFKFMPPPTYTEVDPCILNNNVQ
inactive: IRAK-1-4 Inhibitor I 0.05 | ibrutinib 0.016 | [1] -0.053 | ralimetinib 0.13 | [2] 0.072 | [3] -0.371 | [4] 0.128 | pinometostat -0.083 | [5] -0.097 | [7] -0.04 | [8] 0.003 | [9] -0.115 | [10] 0.034 | Nexturastat A 0.177 | vemurafenib -0.005 | [11] -0.079 | [12] 0.001 | givinostat -0.06 | barasertib 0.033
active: [6] -0.42

TMEM223 (UniProt A0PJW6)
Chain of UniProt A0PJW6 (A0PJW6 whole entry, looked up): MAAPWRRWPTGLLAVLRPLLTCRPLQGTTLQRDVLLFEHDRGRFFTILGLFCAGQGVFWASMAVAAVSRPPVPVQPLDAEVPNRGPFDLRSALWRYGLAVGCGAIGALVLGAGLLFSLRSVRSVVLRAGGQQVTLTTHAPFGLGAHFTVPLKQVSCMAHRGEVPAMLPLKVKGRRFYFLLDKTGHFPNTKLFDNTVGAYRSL
inactive: IRAK-1-4 Inhibitor I 0.039 | ibrutinib 0.006 | [1] -0.101 | ralimetinib -0.009 | [2] 0.114 | [3] -0.063 | [4] 0 | pinometostat -0.019 | [5] -0.087 | [6] 0.042 | [7] 0.034 | [8] -0.001 | [9] -0.026 | [10] 0.058 | Nexturastat A -0.13 | vemurafenib 0.084 | [11] 0.055 | [12] -0.128 | givinostat 0.002 | barasertib 0.041

TRMT10A (UniProt Q8TBZ6)
inactive: IRAK-1-4 Inhibitor I 0.056 | ibrutinib -0.009 | [1] -0.065 | ralimetinib -0.006 | [2] -0.107 | [3] -0.075 | [4] -0.01 | pinometostat 0.042 | [5] 0.02 | [6] 0.066 | [7] 0.006 | [8] -0.004 | [9] 0.063 | [10] 0.031 | Nexturastat A -0.079 | vemurafenib 0.014 | [11] -0.017 | [12] -0.011 | givinostat -0.004 | barasertib -0.019

VWA8 (UniProt A3KMH1)
inactive: IRAK-1-4 Inhibitor I 0.022 | ibrutinib -0.015 | [1] -0.041 | ralimetinib 0.016 | [2] -0.115 | [3] -0.149 | [4] -0.032 | pinometostat -0.004 | [5] 0.009 | [6] 0.021 | [7] -0.07 | [8] 0.042 | [9] 0.023 | [10] 0.019 | Nexturastat A -0.059 | vemurafenib 0.034 | [11] 0.011 | [12] 0.032 | givinostat 0.025 | barasertib 0.022

TMEM41A (UniProt Q96HV5)
Chain of UniProt Q96HV5 (Q96HV5 whole entry, looked up): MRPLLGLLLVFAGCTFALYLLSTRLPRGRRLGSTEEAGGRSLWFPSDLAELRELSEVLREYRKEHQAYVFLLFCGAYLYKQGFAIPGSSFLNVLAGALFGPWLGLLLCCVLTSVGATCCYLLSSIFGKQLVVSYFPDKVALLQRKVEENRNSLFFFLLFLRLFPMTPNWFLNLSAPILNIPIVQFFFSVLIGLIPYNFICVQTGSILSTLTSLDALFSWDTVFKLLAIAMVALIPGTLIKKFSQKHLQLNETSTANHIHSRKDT
inactive: IRAK-1-4 Inhibitor I -0.022 | ibrutinib -0.007 | [1] -0.04 | ralimetinib 0.033 | [2] 0.022 | [3] 0.043 | [4] -0.079 | pinometostat -0.06 | [5] 0.035 | [6] 0.151 | [7] 0.039 | [8] 0.093 | [9] 0.002 | [10] 0.014 | Nexturastat A -0.138 | vemurafenib -0.163 | [11] -0.101 | [12] -0.021 | givinostat -0.043 | barasertib 0.001

TOMM20 (UniProt Q15388)
Chain of UniProt Q15388 (Q15388 whole entry, looked up): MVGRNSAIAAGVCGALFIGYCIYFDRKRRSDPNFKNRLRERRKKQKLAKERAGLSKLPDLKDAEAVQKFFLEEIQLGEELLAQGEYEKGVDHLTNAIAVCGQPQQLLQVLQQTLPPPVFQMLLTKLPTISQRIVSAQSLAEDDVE
inactive: IRAK-1-4 Inhibitor I 0.006 | ibrutinib 0 | [1] 0.003 | ralimetinib -0.017 | [2] 0.118 | [4] 0.047 | pinometostat 0.022 | [5] -0.021 | [6] 0.018 | [7] 0.058 | [8] 0.044 | [9] 0.04 | [10] -0.019 | Nexturastat A 0.019 | vemurafenib -0.024 | [11] 0.092 | [12] 0.026 | givinostat 0.011 | barasertib 0.021
active: [3] -0.343

TRAPPC3 (UniProt O43617)
inactive: IRAK-1-4 Inhibitor I 0.03 | ibrutinib -0.032 | [1] -0.056 | ralimetinib -0.083 | [2] -0.033 | [3] -0.105 | [4] 0.001 | pinometostat -0.029 | [5] 0.031 | [6] 0.008 | [7] 0 | [8] 0.023 | [9] 0.061 | [10] 0.042 | vemurafenib 0.023 | [11] 0.01 | [12] -0.006 | givinostat -0.051 | barasertib 0.025
active: Nexturastat A -0.218

USP3 (UniProt Q9Y6I4)
inactive: IRAK-1-4 Inhibitor I 0.035 | ibrutinib -0.083 | [1] -0.126 | ralimetinib -0.013 | [2] -0.107 | [3] -0.146 | [4] -0.145 | pinometostat -0.075 | [5] 0.006 | [6] -0.006 | [7] 0.026 | [8] -0.016 | [9] 0.085 | [10] 0.069 | Nexturastat A 0.01 | vemurafenib 0.112 | [11] 0.192 | [12] -0.069 | givinostat -0.022 | barasertib 0.067

TSG101 (UniProt Q99816)
inactive: IRAK-1-4 Inhibitor I 0.05 | ibrutinib 0.004 | [1] -0.017 | ralimetinib -0.005 | [2] -0.025 | [3] -0.146 | [4] 0.031 | pinometostat -0.003 | [5] 0.001 | [6] -0.012 | [7] 0 | [8] -0.011 | [9] -0.001 | [10] 0.025 | Nexturastat A -0.017 | vemurafenib 0.021 | [11] 0.024 | [12] -0.057 | givinostat 0.035 | barasertib 0.046

USP24 (UniProt Q9UPU5)
Chain of UniProt Q9UPU5 (Q9UPU5 whole entry, looked up): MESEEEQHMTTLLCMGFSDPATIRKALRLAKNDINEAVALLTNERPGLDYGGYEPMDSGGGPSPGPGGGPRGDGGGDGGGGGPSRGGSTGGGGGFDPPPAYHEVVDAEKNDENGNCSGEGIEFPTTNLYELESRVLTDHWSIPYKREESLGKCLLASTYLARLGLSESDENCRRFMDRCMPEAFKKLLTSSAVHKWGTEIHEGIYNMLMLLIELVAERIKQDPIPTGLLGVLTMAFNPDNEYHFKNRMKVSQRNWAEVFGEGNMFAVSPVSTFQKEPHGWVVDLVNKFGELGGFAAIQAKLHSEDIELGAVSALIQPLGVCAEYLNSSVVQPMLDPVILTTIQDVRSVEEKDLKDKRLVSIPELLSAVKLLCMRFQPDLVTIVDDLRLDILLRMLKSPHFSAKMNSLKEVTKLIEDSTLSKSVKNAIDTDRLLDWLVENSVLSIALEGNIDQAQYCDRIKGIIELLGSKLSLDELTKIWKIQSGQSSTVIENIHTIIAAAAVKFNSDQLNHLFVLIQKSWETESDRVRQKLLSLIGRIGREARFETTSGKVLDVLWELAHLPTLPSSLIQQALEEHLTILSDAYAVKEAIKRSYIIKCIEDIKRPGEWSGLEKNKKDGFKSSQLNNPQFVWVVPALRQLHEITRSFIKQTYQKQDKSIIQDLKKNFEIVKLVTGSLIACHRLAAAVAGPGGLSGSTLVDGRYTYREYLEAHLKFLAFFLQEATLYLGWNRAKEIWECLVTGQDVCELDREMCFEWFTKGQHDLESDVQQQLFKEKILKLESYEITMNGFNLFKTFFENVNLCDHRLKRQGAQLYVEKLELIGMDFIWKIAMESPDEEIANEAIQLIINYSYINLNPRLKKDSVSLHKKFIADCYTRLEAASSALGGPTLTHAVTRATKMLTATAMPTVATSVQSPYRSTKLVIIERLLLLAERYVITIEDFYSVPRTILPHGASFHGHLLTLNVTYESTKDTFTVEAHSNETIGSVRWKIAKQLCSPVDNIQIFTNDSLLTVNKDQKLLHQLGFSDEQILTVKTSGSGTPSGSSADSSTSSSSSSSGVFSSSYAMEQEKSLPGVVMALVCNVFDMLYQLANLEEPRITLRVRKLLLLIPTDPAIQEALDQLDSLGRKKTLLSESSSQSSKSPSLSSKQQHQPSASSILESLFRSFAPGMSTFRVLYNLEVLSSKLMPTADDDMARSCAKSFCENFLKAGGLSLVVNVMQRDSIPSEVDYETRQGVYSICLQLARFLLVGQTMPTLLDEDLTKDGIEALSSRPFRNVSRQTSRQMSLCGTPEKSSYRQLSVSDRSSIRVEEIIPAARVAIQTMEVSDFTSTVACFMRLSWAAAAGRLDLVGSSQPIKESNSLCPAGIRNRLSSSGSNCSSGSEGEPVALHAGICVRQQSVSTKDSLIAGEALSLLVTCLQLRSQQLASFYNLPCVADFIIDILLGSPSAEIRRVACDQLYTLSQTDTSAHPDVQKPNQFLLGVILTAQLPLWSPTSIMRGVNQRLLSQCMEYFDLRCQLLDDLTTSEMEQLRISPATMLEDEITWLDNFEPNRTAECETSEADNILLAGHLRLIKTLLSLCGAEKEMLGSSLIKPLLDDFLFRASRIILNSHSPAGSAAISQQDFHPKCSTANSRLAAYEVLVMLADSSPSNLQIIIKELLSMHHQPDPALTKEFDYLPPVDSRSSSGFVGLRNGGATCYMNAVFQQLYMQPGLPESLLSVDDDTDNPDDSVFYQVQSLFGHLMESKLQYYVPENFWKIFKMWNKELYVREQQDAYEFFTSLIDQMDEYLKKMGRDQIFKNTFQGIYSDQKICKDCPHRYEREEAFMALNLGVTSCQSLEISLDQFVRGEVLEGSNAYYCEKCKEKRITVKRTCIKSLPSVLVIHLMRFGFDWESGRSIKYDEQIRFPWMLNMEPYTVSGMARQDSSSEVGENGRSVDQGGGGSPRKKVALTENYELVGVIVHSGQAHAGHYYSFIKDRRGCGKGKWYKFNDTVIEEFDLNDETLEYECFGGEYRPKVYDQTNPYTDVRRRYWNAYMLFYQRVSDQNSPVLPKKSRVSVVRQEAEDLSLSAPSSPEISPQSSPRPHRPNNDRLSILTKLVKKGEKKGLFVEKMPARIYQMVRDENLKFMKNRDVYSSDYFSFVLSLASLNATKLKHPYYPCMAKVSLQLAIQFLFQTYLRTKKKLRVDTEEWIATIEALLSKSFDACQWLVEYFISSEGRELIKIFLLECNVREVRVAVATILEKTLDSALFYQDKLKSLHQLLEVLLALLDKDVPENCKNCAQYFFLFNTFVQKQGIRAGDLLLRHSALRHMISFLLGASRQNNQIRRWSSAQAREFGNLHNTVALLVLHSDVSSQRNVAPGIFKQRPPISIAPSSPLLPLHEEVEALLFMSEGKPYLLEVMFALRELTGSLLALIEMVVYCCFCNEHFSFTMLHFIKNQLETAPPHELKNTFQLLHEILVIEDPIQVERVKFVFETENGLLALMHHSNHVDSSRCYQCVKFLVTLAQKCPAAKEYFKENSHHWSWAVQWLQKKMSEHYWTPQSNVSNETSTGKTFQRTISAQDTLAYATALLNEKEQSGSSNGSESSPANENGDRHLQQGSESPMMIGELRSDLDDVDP
inactive: IRAK-1-4 Inhibitor I 0.052 | ibrutinib 0.086 | [1] 0.156 | ralimetinib -0.077 | [2] -0.093 | [3] 0.004 | [4] -0.043 | pinometostat -0.026 | [5] -0.08 | [6] 0.017 | [7] 0.114 | [8] -0.026 | [9] 0 | [10] 0.012 | Nexturastat A -0.047 | vemurafenib 0 | [11] 0.052 | [12] -0.042 | givinostat 0.011 | barasertib -0.053
